{
  "source": "PubChem BioAssay AID602396",
  "about": "(The Scripps Research Institute Molecular Screening Center, 2012)",
  "note": "About 460 (0.13%) of roughly 360,000 compounds were called active. For the sample, actives were picked, then their nearest neighbours and some compounds at random. Values without a mark were called inactive.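 How the source made its calls: active means inhibition above the mean inhibition of all tested compounds plus 3 SD (cut at about 73% in these data); inactive means the rest.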",
  "data": [
    {"biological_target": "Nuclear receptor subfamily 5 group A member 2 (Homo sapiens) (UniProt O00482)", "sequence (O00482 whole entry, looked up)": "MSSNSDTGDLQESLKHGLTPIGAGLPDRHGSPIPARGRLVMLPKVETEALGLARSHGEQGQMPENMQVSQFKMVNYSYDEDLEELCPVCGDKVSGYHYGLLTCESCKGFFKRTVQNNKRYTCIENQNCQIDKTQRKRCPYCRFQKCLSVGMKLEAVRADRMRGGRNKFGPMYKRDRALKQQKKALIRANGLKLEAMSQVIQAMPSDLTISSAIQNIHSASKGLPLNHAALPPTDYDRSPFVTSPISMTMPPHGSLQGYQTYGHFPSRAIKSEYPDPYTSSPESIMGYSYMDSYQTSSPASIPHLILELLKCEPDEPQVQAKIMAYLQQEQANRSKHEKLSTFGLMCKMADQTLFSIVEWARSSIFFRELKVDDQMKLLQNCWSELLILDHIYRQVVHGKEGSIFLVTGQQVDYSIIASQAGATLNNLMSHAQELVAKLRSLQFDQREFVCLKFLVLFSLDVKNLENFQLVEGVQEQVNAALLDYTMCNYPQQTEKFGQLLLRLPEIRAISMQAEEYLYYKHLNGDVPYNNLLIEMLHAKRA", "experiment": "LRH-1 (NR5A2) inverse agonists, primary screen, cell-based, luminescence, HEK293T, StAR-luciferase reporter (AID 602396);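 further: 0% = DMSO wells and 100% = reporter-only cells lacking LRH-1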", "conditions": "LRH-1 transfected, 24 h, at 3.6 µM, hits give high values", "values": [
      {"compound": "C=CCSC(CC)(CC)C(N)=O", "inhibition": "16.1%"},
      {"compound": "O=C(Nc1nnc(CCN2CCCCC2)s1)c1cccc(Cl)c1", "inhibition": "0.75%"},
      {"compound": "O=C1CN(C(=O)COC(=O)c2cnc(Cl)c(Cl)c2)c2ccccc2N1", "inhibition": "0.85%"},
      {"compound": "CCOC(=O)CN(C(=O)COc1nc(-c2ccccc2)cc(C)c1C#N)c1ccc(F)cc1", "inhibition": "21.9%"},
      {"compound": "COCCN(C(=O)C(C)N1C(=O)c2ccccc2C1=O)c1c(N)n(CC(C)C)c(=O)[nH]c1=O", "note": "(stereo not drawn)", "inhibition": "-4.66%"},
      {"compound": "Nc1ccc(OCC(O)C[n+]2ccc(CCS(=O)(=O)[O-])cc2)cc1", "note": "(stereo not drawn)", "inhibition": "-10.5%"},
      {"compound": "Cc1cccc(N2CCN(C(=O)c3cc4c(=O)[nH]c5ccccc5c4n3C)CC2)c1C", "inhibition": "11.6%"},
      {"compound": "Cc1ccc(/C=C/C(=O)OCC(=O)Nc2cccnc2Cl)cc1", "inhibition": "-17.1%"},
      {"compound": "O=C(O)C(NS(=O)(=O)c1cccc2nsnc12)c1ccccc1", "note": "(stereo not drawn)", "inhibition": "-4.31%"},
      {"compound": "CCn1ccnc1CN1CCCC(C(=O)c2ccc3c4c(cccc24)CC3)C1", "note": "(stereo not drawn)", "inhibition": "4.32%"},
      {"compound": "O=C(Nc1cccc(S(=O)(=O)N2CCCC2)c1)c1cncc(Br)c1", "inhibition": "-0.97%"},
      {"compound": "CCS(=O)(=O)Nc1cc(C(=O)OC)ccc1C(=O)OC", "inhibition": "7.66%"},
      {"compound": "O=C(Nc1c2c(nn1-c1cccc(Cl)c1)CS(=O)(=O)C2)c1cccs1", "inhibition": "17.8%"},
      {"compound": "Cc1cc(CNCc2c(C(=O)N(C)Cc3ccccc3)nc3ccccn23)nn1C", "inhibition": "12.7%"},
      {"compound": "c1ccc(-c2nccc(-c3ccc(-n4cnc5ccccc54)cc3)n2)nc1", "inhibition": "5.78%"},
      {"compound": "Cc1cc(Nc2ccc(C)c(C)c2)n2ncnc2n1", "inhibition": "18.7%"},
      {"compound": "O=C(O)COc1nsnc1N1CCOCC1", "inhibition": "-2.76%"},
      {"compound": "CCC1=NN(C(=O)Cc2ccc([N+](=O)[O-])cc2)C(O)(c2ccc(Br)cc2)C1", "note": "(stereo not drawn)", "inhibition": "-7.24%"},
      {"compound": "O=C(NCCCn1ccnc1)C(=O)c1cn(CC(=O)N2CCCCCC2)c2ccccc12", "inhibition": "9.94%"},
      {"compound": "Cc1cn([C@H]2C[C@H](O)[C@@H](CNC(=O)[C@H](N)Cc3cccnc3)O2)c(=O)[nH]c1=O", "inhibition": "2.03%"},
      {"compound": "Cn1c(N)cc(-c2ccc(F)cc2)c(C#N)c1=O", "inhibition": "6%"},
      {"compound": "CCc1cc(=O)oc2cc(C)cc(OC(C)C(=O)O)c12", "note": "(stereo not drawn)", "inhibition": "6.8%"},
      {"compound": "O=C(O)CCC(=O)N(Cc1ccco1)c1nc(-c2ccccc2)cs1", "inhibition": "-15.1%"},
      {"compound": "Cc1ccc(C(=O)COC(=O)CCN2C(=O)C3C4CC(C(Br)C4Br)C3C2=O)cc1", "note": "(stereo not drawn)", "inhibition": "-1.24%"},
      {"compound": "CCCNC(=O)C1(C)CCCN(C(=O)c2cccc(OC(C)=O)c2C)C1", "note": "(stereo not drawn)", "inhibition": "-0.02%"},
      {"compound": "O=C(CN1CCN(S(=O)(=O)c2ccc3ccccc3c2)CC1)NC(=O)NC1CCCCC1", "inhibition": "14.8%"},
      {"compound": "CCC(=O)N(C)C(c1ccccc1Cl)c1nnnn1-c1c(C)cccc1C", "note": "(stereo not drawn)", "inhibition": "1.16%"},
      {"compound": "O=C(COC(=O)Cc1ccc(Br)cc1)Nc1c(F)c(F)c(F)c(F)c1F", "inhibition": "1.54%"},
      {"compound": "CCOC(=O)c1sc(N(Cc2ccccc2)C(=O)CN2C(=O)CN(C)C2=O)nc1C", "inhibition": "-6.11%"},
      {"compound": "O=C(Nc1ccc2c(c1)OCCO2)C(c1ccc(F)cc1)N1CCCCC1", "note": "(stereo not drawn)", "inhibition": "4.16%"},
      {"compound": "Cc1nc(COc2cc3oc(=O)cc(C)c3cc2Cl)cs1", "inhibition": "-10.4%"},
      {"compound": "COc1ccc(S(=O)(=O)N2CCOC23CCN(S(=O)(=O)c2ccc([N+](=O)[O-])cc2)CC3)cc1", "inhibition": "4.75%"},
      {"compound": "Cc1ccc(-n2c(=O)cc(N3CCN(Cc4ccccc4)CC3)[nH]c2=O)cc1", "inhibition": "8.9%"},
      {"compound": "Cn1c(=O)c2c(nc(OCc3cccnc3)n2Cc2ccccc2)n(C)c1=O", "inhibition": "-21.8%"},
      {"compound": "Cc1ccc(OS(=O)(=O)c2ccc(-c3csc(C)n3)s2)c(C)c1", "inhibition": "-6.88%"},
      {"compound": "CC1(C)C(=O)C2(CCCCC2)C(=O)OC1c1cccs1", "note": "(stereo not drawn)", "inhibition": "5.23%"},
      {"compound": "O=C(CSc1ccccn1)Nc1nc2c(ccc3ccccc32)s1", "inhibition": "-23.7%"},
      {"compound": "C=CCc1cc(S(=O)(=O)c2ccc(O)c(CC=C)c2)ccc1O", "inhibition": "11.4%"},
      {"compound": "CCCCCCNC(=O)O[C@]12C[C@@H](C(=O)OC)[C@@H](C(=O)OC)C[C@@]1(O)CN(S(=O)(=O)c1ccc(C)cc1)C2", "inhibition": "-18%"},
      {"compound": "COc1ccc(N2C(=O)C(O)C2c2ccc(C)cc2)cc1", "note": "(stereo not drawn)", "inhibition": "-10%"},
      {"compound": "c1cc(-c2ccc3[nH]ccc3c2)n2ccnc2c1", "inhibition": "-8.26%"},
      {"compound": "O=C(NNC(=O)c1cnccc1C(F)(F)F)c1ccc(Cl)cc1", "inhibition": "-7.32%"},
      {"compound": "Cc1ccc(C)c(S(=O)(=O)Nc2cc(C)on2)c1", "inhibition": "13.7%"},
      {"compound": "CCCCn1c(N)c(N(CC)C(=O)c2ccccc2C(F)(F)F)c(=O)[nH]c1=O", "inhibition": "-19.4%"},
      {"compound": "Cc1ccc(CC2CC(=O)N(c3cc(C)ccc3C)C2=O)cc1", "note": "(stereo not drawn)", "inhibition": "5.12%"},
      {"compound": "Cc1cc(C)cc(NS(=O)(=O)c2ccc(Oc3ncc(C(F)(F)F)cc3Cl)cc2)c1", "inhibition": "3.47%"},
      {"compound": "CCCCCCCCn1c2c(c(=N)c3c1CCC3)CCCC2", "inhibition": "89.8% (active)"},
      {"compound": "O=C(c1cc2ccccc2o1)N1CCN(S(=O)(=O)c2ccc(Cl)s2)CC1", "inhibition": "-4.99%"},
      {"compound": "COCCCN1C(=O)C(=O)/C(=C(/O)c2ccc(S(=O)(=O)N3CCOCC3)cc2)C1c1ccc(F)cc1", "note": "(stereo not drawn)", "inhibition": "9.93%"},
      {"compound": "C=CCn1c(SCC(=O)c2c(N)n(C)c(=O)n(C)c2=O)nc2sc(CC)cc2c1=O", "inhibition": "-16.9%"},
      {"compound": "COc1ccccc1N1CCN(CC(=O)NCCc2ccc(S(N)(=O)=O)cc2)CC1", "inhibition": "16.7%"},
      {"compound": "NC(N)=N/N=C/c1ccc(OCc2ccc(Cl)cc2Cl)cc1", "inhibition": "-0.41%"},
      {"compound": "CC(Nc1nc(C(F)(F)F)nc2ccccc12)c1cccs1", "note": "(stereo not drawn)", "inhibition": "14.1%"},
      {"compound": "COc1ccc(OC)c(NC(=O)c2ccc3c(c2)C(=O)N(c2ccc(OC(C)=O)cc2)C3=O)c1", "inhibition": "15.1%"},
      {"compound": "CCN(CC)C(=O)C1=C(C)N(Cc2ccccc2)C(=O)C(CC(=O)NC(c2ccccc2)c2ccccc2)C1", "note": "(stereo not drawn)", "inhibition": "-17.2%"},
      {"compound": "COc1ccc(NC(=O)/C(Cl)=C(/Cl)S(=O)Cc2ccc(C)cc2)cn1", "note": "(stereo not drawn)", "inhibition": "87.2% (active)"},
      {"compound": "COC(=O)[C@]1(C)N[C@H](CN(C)C(=O)c2ccc(C(C)(C)C)cc2)[C@@H]2C(=O)N(C)C(=O)[C@@H]21", "inhibition": "-20.1%"},
      {"compound": "CC1(C)CC(N2CCN(C(c3ccccc3)c3ccccc3)CC2)=CC(=[N+]2CCCCC2)C1", "inhibition": "91.7% (active)"}
    ]}
  ]
}
